Mtb hypoxia rep = Mtb hypoxia fluorescent reporter inhibition. M. tuberculosis hypoxia-regulated fluorescent reporter, fluorescence. fluorescence inhibition, % (concentration not given with the values). 0.1% of 300,000 active; in the data active means fluorescence inhibition mostly above about 23%, no sharp cut-off; inactive means mostly below about 17%
GDH-TPI counter = inhibits GDH-TPI coupling enzymes, artifact for Mtb FBA screen. GDH-TPI coupled enzyme counterscreen, NADH absorbance. inhibition, % at 4.8 µM. 1.2% of 360,000 active; in the data active means inhibition above about 30%
PrPC TRFRET = cell surface PrPC inhibition, primary TR-FRET screen | 0.43% of 370,000 active | P04156 | TR-FRET read-out | inhibition, % at 13.8 µM; in the data active means inhibition above about 24%
Mtb FBA inh = inhibits M. tuberculosis FBA enzyme; 2.3% of 360,000 active; inhibition, % at 1 µM; P9WQA3; purified M. tuberculosis FBA, fluorescence read-out; in the data active means inhibition above about 27%
Target sequence (P9WQA3 whole entry, looked up): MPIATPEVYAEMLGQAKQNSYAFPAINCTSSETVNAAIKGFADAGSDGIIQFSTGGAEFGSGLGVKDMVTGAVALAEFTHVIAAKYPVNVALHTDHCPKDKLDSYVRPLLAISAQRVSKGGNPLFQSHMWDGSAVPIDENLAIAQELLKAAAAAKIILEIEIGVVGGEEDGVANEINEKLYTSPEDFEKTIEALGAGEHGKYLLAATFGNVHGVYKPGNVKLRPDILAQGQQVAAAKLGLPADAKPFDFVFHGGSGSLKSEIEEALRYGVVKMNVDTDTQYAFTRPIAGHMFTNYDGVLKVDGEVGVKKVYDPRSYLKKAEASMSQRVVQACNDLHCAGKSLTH
PrP 5UTR inh = suppresses PrP 5' UTR mRNA reporter expression; 0.35% of 340,000 active; AID 488862; cell-based PrP 5' UTR mRNA reporter, plate reader; inhibition, % (concentration not given with the values); in the data active means inhibition above about 52%
Yp Topo-I inh = blocks Yersinia pestis topoisomerase I activity. Y. pestis Topo-I cleavage product accumulation, plate reader. activity, % at 10 µM. 0.064% of 360,000 active. AID 504884; in the data active means activity above about 50%, passing the limit was not always enough
Each line names hits and unclear results; the compound was inactive in the other large screens. Most compounds without a hit are left out; they make up all but 3.8% or so of the library.

COc1ccc(C=Cc2c(-c3ccc(OC)cc3)oc(=O)c3cc(OC)c(OC)cc23)cc1	none (no result: GDH-TPI counter, PrPC TRFRET, Mtb FBA inh, PrP 5UTR inh, Yp Topo-I inh)
CCOC(=O)C(=NNc1ccccc1Cl)N(C)C1CCCCC1	none (no result: GDH-TPI counter, PrPC TRFRET, Mtb FBA inh, PrP 5UTR inh, Yp Topo-I inh)
Cc1ccc(S(=O)(=O)ON2C(=O)c3ccccc3C2=O)c(C)c1	Mtb FBA inh 40
Oc1ccc(C=Nc2ccccc2-c2nc3ccccc3[nH]2)cc1	Mtb FBA inh active
Cc1nn(-c2ccccc2)c(C)c1C=NNC(=O)c1ccc(F)cc1	none (no result: GDH-TPI counter, PrPC TRFRET, Mtb FBA inh, PrP 5UTR inh, Yp Topo-I inh)
CC1=CC(c2ccccc2)n2nc(N3C(=O)C4CC=CCC4C3=O)nc2N1 (stereo not drawn)	Mtb FBA inh 175
CCCCNC(=S)N(CCN(CC)CC)Cc1cc2cc3c(cc2[nH]c1=O)OCCO3	none
CC1Cc2nc(SCC(=O)c3ccccc3)n(Cc3ccccc3)c(=O)c2S1 (stereo not drawn)	none
CC(/C=C/C=C/c1ccccc1)=N/NC(=O)C(O)c1ccccc1 (stereo not drawn)	GDH-TPI counter 50 (no result: Mtb hypoxia rep)
O=C(C[C@H]1C/C=C\CC[C@H](Cc2ccc(F)cc2)C(=O)O[C@@H](c2ccccc2)CNC1=O)N[C@@H](CO)Cc1ccccc1	Yp Topo-I inh 89 (no result: Mtb hypoxia rep)
O=C(COc1ccccc1F)Nc1nnc(-c2ccncc2)s1	none
Cc1ccc(C(O)=C2C(=O)C(=O)N(c3cc(C)on3)C2c2cccc(Br)c2)cc1 (stereo not drawn)	none (no result: GDH-TPI counter, PrPC TRFRET, Mtb FBA inh, PrP 5UTR inh, Yp Topo-I inh)
Oc1ccccc1C=NNC(=S)NCCc1ccccc1	none (no result: GDH-TPI counter, PrPC TRFRET, Mtb FBA inh, PrP 5UTR inh, Yp Topo-I inh)
C(=C\c1ccccc1)/C=N/Nc1nc(N2CCOCC2)nc(N2CCOCC2)n1	GDH-TPI counter 47.1 (no result: Mtb hypoxia rep)
Nc1ccccc1-c1nc2ccccc2[nH]1	Mtb FBA inh active
Cc1cc(Cl)c(S(=O)(=O)N2CCCCCC2)cc1OCC(=O)NC1CCCCC1	none
O=c1cc(CN2CCN(Cc3ccccc3)CC2)c2ccc(O)cc2o1	Mtb FBA inh 152.8
COc1ccc(NC(=O)Nc2ccc3c(c2)C(=O)N([C@H](C)CO)C[C@H](C)[C@@H](CN(C)C(=O)Nc2ccc(C(F)(F)F)cc2)O3)cc1	none (no result: Mtb hypoxia rep)
COC(=O)Cc1c(C)c2c(OCc3nn[nH]n3)cc(C)cc2oc1=O	Mtb FBA inh 172.3
O=C(/C(=C(\O)c1ccccc1)c1nc2ccccc2[nH]1)c1ccccc1	GDH-TPI counter 40
C=C(C)Cn1c2ccc(NC(=O)NCc3ccccc3)cc2c(=O)n1C	Mtb FBA inh 166.2 (no result: Mtb hypoxia rep, PrP 5UTR inh)
COc1ccc2oc(C(=O)OCC(=O)c3ccc4c(c3)OCCO4)c(C)c2c1	none
CC(=NNC(=O)C1CC1)c1ccc(OC(F)F)cc1	none (no result: GDH-TPI counter, PrPC TRFRET, Mtb FBA inh, PrP 5UTR inh, Yp Topo-I inh)
Cn1cc(/C=C(\NC(=O)c2ccccc2Cl)C(=O)NCCCN2CCOCC2)c2ccccc21	GDH-TPI counter 34.0
Cc1cc(C)c2nc(-c3ccccn3)cc(C(=O)Nc3ccc(S(=O)(=O)Nc4cc(C)on4)cc3)c2c1	none
COCCCNc1oc(-c2ccccc2Cl)nc1C#N	none
CCN(CC)Cc1c(O)ccc2c(C)c(CC(=O)OC)c(=O)oc12	Mtb FBA inh active
CCC(c1nnnn1Cc1ccc(F)cc1)N(CCCO)Cc1cc2cc3c(cc2[nH]c1=O)OCO3 (stereo not drawn)	GDH-TPI counter 35 (no result: Mtb hypoxia rep)
COc1ccc(-c2cn3cccnc3n2)cc1NC(=O)C(C)Oc1ccccc1 (stereo not drawn)	Mtb FBA inh 122
Cc1cc(C)c(C)c(S(=O)(=O)ON2C(=O)c3ccccc3C2=O)c1C	Mtb FBA inh 35
CC(=O)c1ccc(N2CCN(c3ccc(C(N)=O)cc3[N+](=O)[O-])CC2)cc1	GDH-TPI counter 32.6
CCCN=C1CC(C)(C)CC(=O)/C1=C(\O)CCCN1C(=O)c2ccccc2C1=O	none (no result: GDH-TPI counter, PrPC TRFRET, Mtb FBA inh, PrP 5UTR inh, Yp Topo-I inh)
COc1ccc(OC)c(N2CC(O)=C(c3nc4ccccc4s3)C2=N)c1	GDH-TPI counter 36 (no result: Mtb hypoxia rep)
N#CC(=NNc1ccccc1F)c1nc(-c2ccccc2)cs1	none (no result: GDH-TPI counter, PrPC TRFRET, Mtb FBA inh, PrP 5UTR inh, Yp Topo-I inh)
COc1ccc2oc(C(=O)OCC(=O)N(C)CC(=O)Nc3ccc(C)cc3)c(C)c2c1	none
O=C(NN=Cc1ccc(N2CCOCC2)cc1)c1ccccc1OCCOc1ccccc1	none (no result: GDH-TPI counter, PrPC TRFRET, Mtb FBA inh, PrP 5UTR inh, Yp Topo-I inh)
COC1CC(C)C(OC)c2cc(O)cc(c2O)NC(=O)C(C)=CC=CC(C)C(OC(N)=O)C(C)=CC(C)C1OC (stereo not drawn)	none (no result: Mtb hypoxia rep)
COc1ccc(C2C3C(=O)N(C(C)(C)C)C(=O)C3[C@]3(C)C(=O)N(c4cccc(Br)c4)C(=O)N23)cc1 (stereo partly drawn)	none (no result: GDH-TPI counter, PrPC TRFRET, Mtb FBA inh, PrP 5UTR inh, Yp Topo-I inh)
C=C1CCC2C(C)(C)[C@@H](O)CC[C@@]2(C)[C@@H]1COc1ccc2ccc(=O)oc2c1 (stereo partly drawn)	none
CCOC(=O)CNc1c(-c2ccc(OC)cc2)nc2ccc(Cl)cn12	none
O=C(Nc1nnc(-c2cccnc2)s1)c1cccs1	GDH-TPI counter 42
CC(=O)CC(O)CC(=O)C1OC(=O)CCC=CCc2ccccc21 (stereo not drawn)	none (no result: GDH-TPI counter, PrPC TRFRET, Mtb FBA inh, PrP 5UTR inh, Yp Topo-I inh)
CCCCNc1c(-c2ccc(-c3ccc(C(C)=O)cc3)c(OC)c2)nc2cnccn12	GDH-TPI counter 34 (no result: PrPC TRFRET)
Cc1ccccc1NCC(=O)c1ccc(Br)cc1	Yp Topo-I inh 176
CCCCCCCC(C)=NNC(=O)CC(=O)NCCc1ccccc1	none (no result: GDH-TPI counter, PrPC TRFRET, Mtb FBA inh, PrP 5UTR inh, Yp Topo-I inh)
CN(CC(=O)Nc1ccc(OC(F)(F)F)cc1)C(=O)c1ccc(N2CCCC2=O)cc1	Mtb hypoxia rep 30
CCCOc1ccc(-c2c(C(=O)NN=Cc3ccncc3)nnn2-c2nonc2N)cc1	none (no result: GDH-TPI counter, PrPC TRFRET, Mtb FBA inh, PrP 5UTR inh, Yp Topo-I inh)
CCOc1ccc(-n2ccc(=O)c(C(=O)Nc3ccc(S(=O)(=O)Nc4nccs4)cc3)n2)cc1	GDH-TPI counter 33.0 (no result: Mtb hypoxia rep)
CCOC(=O)c1cccc(NC(=O)c2ccc3c(c2)OCO3)c1	none
O=C(c1ccco1)N1CCN(Cc2cc(=O)oc3cc(O)ccc23)CC1	Mtb FBA inh active
CCOc1ccc(-c2cc(C(=O)O)c3ccccc3n2)cc1	Mtb FBA inh active
O=C(CSc1cccs1)NCCc1ccccc1	none
OC(c1ccccc1)(c1nc(-c2cccc(C(F)(F)F)c2)cs1)C(F)(F)F (stereo not drawn)	none (no result: Mtb hypoxia rep, PrP 5UTR inh)
CC1CCN(C(=O)CSCC(=O)O)CC1	Mtb FBA inh 150.5
Cn1c(CC(=O)Nc2ccc(Cl)c(Cl)c2)n[nH]c1=S	Mtb FBA inh 55
O=C(N/N=C/C=C/c1ccccc1)c1cc(C2CC2)[nH]n1	GDH-TPI counter 67 (no result: Mtb hypoxia rep)
Nc1ccc(-c2nc3ccccc3[nH]2)cc1	Mtb FBA inh 117 (no result: Mtb hypoxia rep)
CC1CN(C(C)CO)C(=O)Cc2cc(NC(=O)C3CCCCC3)ccc2OC1CN(C)S(=O)(=O)c1ccccc1 (stereo not drawn)	none (no result: GDH-TPI counter, PrPC TRFRET, Mtb FBA inh, PrP 5UTR inh, Yp Topo-I inh)
Cc1nn(C)c(C)c1/C=C(\C#N)S(=O)(=O)c1ccc(F)cc1	GDH-TPI counter 32.7 (no result: Mtb hypoxia rep, PrP 5UTR inh)
CCOC(=O)C(=CNc1ccc(Oc2cccnc2)nc1)C(=O)OCC	GDH-TPI counter 35.6
Cc1ccccc1OCC(=O)Nc1nnc(-c2ccncc2)s1	GDH-TPI counter 33

Screens deposited in PubChem BioAssay by several laboratories.
